Results on nine molecules are retold here after PubChem BioAssay (EPA / NIEHS).

The target in assay [1] is Bile acid receptor (Homo sapiens) (UniProt Q96RI1). The experiment in a line: ATG_FXR_TRANS: Attagene TRANS-FACTORIAL HepG2 Assay for Farnesoid X Receptor (FXR) (AID 2282979; active = hit-call score of the fitted dose curve at least 0.9, where 1 is the maximum;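 note: hits raise reporter mRNA above DMSO so AC50 marks FXR activation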). As to conditions: HepG2 Attagene TRANS FXR-GAL4 reporter transcription. The procedure, abridged: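 HepG2 cells were transiently transfected with GAL4-UAS reporters driven by chimeric NR-Gal4 proteins and dosed for 24 h. Reporter mRNA was quantified by RT-PCR, fluorescent labelling, HpaI digestion and capillary electrophoresis, with gain of signal scored versus DMSO.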

Assay [2] concerns the target Oxysterols receptor LXR-beta (Homo sapiens) (UniProt P55055). Briefly: ATG_LXRb_TRANS: Attagene TRANS-FACTORIAL HepG2 Assay for human Liver X Receptor beta (LXRb) (AID 2282981; active = hit-call score of the fitted dose curve at least 0.9, where 1 is the maximum). As to conditions: HepG2 Attagene TRANS GAL4-LXRb reporter, mRNA. The procedure, abridged:
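Measures induction of a Gal4-driven reporter transcript in HepG2 cells expressing an exogenous LXRb-Gal4 fusion. Cells are exposed to compound for 24 h before RNA isolation and RT-PCR with capillary electrophoresis detection.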

For assay [3], the target named is Hepatocyte nuclear factor 4-alpha (Homo sapiens) (UniProt P41235). The experiment in a line: ATG_HNF4a_TRANS: Attagene TRANS-FACTORIAL HepG2 Assay for human Hepatocyte Nuclear Factor 4 alpha (HNF4a) (AID 2282982; active = hit-call score of the fitted dose curve at least 0.9, where 1 is the maximum). The note with it: HepG2 HNF4a transactivation reporter, mRNA readout. A digest of the protocol: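 In this trans-factorial format, a chimeric HNF4a-GAL4 fusion drives a GAL4-UAS reporter in transfected HepG2 liver cells. After 24 h treatment, reporter mRNA induction is measured by RT-PCR with capillary electrophoresis, relative to DMSO.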

Assay [4] can be described thus: ATG_M_06_TRANS: Attagene TRANS-FACTORIAL HepG2 Assay for M06 Transcription Factor (Internal Marker) (AID 2282983; active = hit-call score of the fitted dose curve at least 0.9, where 1 is the maximum). As to conditions: HepG2 Attagene TRANS M06 internal marker reporter. A digest of the protocol: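 mRNA levels of a reporter transcript, quantified as FAM fluorescence on capillary electrophoresis, served as readout. HepG2 cells expressing exogenous GAL4-chimera reporter constructs were exposed for 24 h. Gain of signal over DMSO was evaluated.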

The target of assay [5] is Transcriptional activator Myb (Homo sapiens) (UniProt P10242). The experiment in a line: ATG_Myb_CIS: Attagene CIS-FACTORIAL HepG2 Assay for human Myeloblastosis (Myb) Proto-Oncogene Transcription Factor (AID 2282986). As to conditions: HepG2 Attagene CIS-FACTORIAL Myb reporter transcription; actives raise or lower the signal. The procedure, abridged: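 Transiently transfected HepG2 cells, treated 24 h. Reporter mRNA quantified by RT-PCR/capillary electrophoresis; bidirectional fit relative to DMSO.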

The target in assay [6] is Nuclear respiratory factor 1 (Homo sapiens) (UniProt Q16656). The experiment in a line: ATG_NRF1_CIS: Attagene CIS-FACTORIAL HepG2 Assay for human Nuclear Respiratory Factor 1 (NRF1) Orphan Gene (AID 2282987). As to conditions: HepG2 NRF1 cis-element reporter, Attagene multiplex; actives raise or lower the signal. The procedure, abridged: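 Cells (HepG2, transient MRTU transfection) are exposed to compound for 24 h, then RNA isolated and reporter mRNA amplified and fluorescently labelled. Fragments are separated by capillary electrophoresis; signal change is fitted bidirectionally relative to DMSO.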

A short description of assay [7]: ATG_NFI_CIS: Attagene CIS-FACTORIAL HepG2 Assay for human Nuclear Factor I (NFI) (AID 2282989). The note with it: HepG2 cis-regulatory reporter, NFI response element transcription; actives raise or lower the signal. A digest of the protocol: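 Transfected HepG2 liver cells, exposed 24 h, supplied total RNA for oligo(dT) reverse transcription and reporter-specific PCR. Labelled, HpaI-cut fragments were sized by capillary electrophoresis; DMSO set the baseline for bidirectional fitting.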

Assay [8] addresses Myc proto-oncogene protein (Homo sapiens) (UniProt P01106). The experiment in a line: ATG_Myc_CIS: Attagene CIS-FACTORIAL HepG2 Assay for human Myelocytomatosis (Myc) Proto-Oncogene Transcription Factor (AID 2282990). The note with it: HepG2, Attagene cis-reporter transcription factor activity; actives raise or lower the signal. A digest of the protocol:
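HepG2 cells transiently transfected with multiple cis-promoter-driven reporter transcription units, so endogenous TF activity is read. After 24 h compound exposure, reporter mRNA was quantified by RT-PCR, 6-FAM labelling, HpaI digestion and capillary electrophoresis; bidirectional fit versus DMSO.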

Assay [9] in a line: ATG_NF_kB_CIS: Attagene CIS-FACTORIAL HepG2 Assay for human Nuclear Factor Kappa B (NF-kB) (AID 2282991). As to conditions: HepG2 Attagene cis-factorial NF-kB reporter mRNA; actives raise or lower the signal. A digest of the protocol: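 Measures mRNA induction of an NF-kB-responsive cis-element reporter in HepG2 cells transfected with multiple reporter units, sampled 24 h post-dosing; quantified by fluorescence after RT-PCR and capillary electrophoresis, fitted for activation or inhibition against DMSO.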

A short description of assay [10]: ATG_NRF2_ARE_CIS: Attagene CIS-FACTORIAL HepG2 Assay for human Nuclear Factor Erythroid 2 Related Factor 2 (NFR2) response to Antioxidant Response Elements (ARE) (AID 2282992).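 For AC50: reporter mRNA level measured by RT-PCR and capillary electrophoresis fluorescence.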 The note with it: HepG2 Attagene ARE/NRF2 reporter, transcription factor activity; actives raise or lower the signal. A digest of the protocol: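 Using transiently transfected HepG2 cells exposed for 24 h, reporter mRNA levels were determined by RT-PCR with fluorescent primer extension and capillary electrophoresis, analysed for gain or loss of signal against DMSO.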

Assay [11] deals with Cellular tumor antigen p53 (Homo sapiens) (UniProt P04637). Briefly: ATG_p53_CIS: Attagene CIS-FACTORIAL HepG2 Assay for human p53 Transcription Factor (AID 2282994). The note with it: HepG2 p53 cis-element reporter, Attagene mRNA; actives raise or lower the signal. A digest of the protocol: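 In HepG2 cells, reporter transcription units under cis-regulatory promoters were transiently introduced. Following 24 h treatment, RNA was processed to labelled, digested cDNA fragments read by capillary electrophoresis; fitting was bidirectional versus DMSO.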

The target of assay [12] is Oxysterols receptor LXR-alpha (Homo sapiens) (UniProt Q13133). Briefly: ATG_LXRa_TRANS: Attagene TRANS-FACTORIAL HepG2 Assay for human Liver X Receptor alpha (LXRa) (AID 2282980; active = hit-call score of the fitted dose curve at least 0.9, where 1 is the maximum). As to conditions: HepG2 Attagene TRANS reporter, LXRa transactivation. A digest of the protocol:
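HepG2 cells transiently transfected with GAL4-UAS reporter units for chimeric NR-Gal4 proteins, exposed to chemicals for 24 h. Reporter mRNA quantified by RT-PCR and capillary electrophoresis; gain of signal fitted relative to DMSO.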

The nature of assay [13]: ATG_M_32_TRANS: Attagene TRANS-FACTORIAL HepG2 Assay for M32 Transcription Factor (Internal Marker) (AID 2282984; active = hit-call score of the fitted dose curve at least 0.9, where 1 is the maximum;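 note: transcript level of a background control reporter unit measured by RT-PCR and capillary electrophoresis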). The note with it: HepG2 Attagene TRANS M32 internal marker reporter. The procedure, abridged:
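After 24 h dosing of transfected HepG2 cells, total RNA was reverse-transcribed, reporter sequences PCR-amplified, 6-FAM labelled by primer extension and HpaI-digested before capillary electrophoresis. Signal increase over DMSO was fitted.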

The nature of assay [14]: ATG_Oct_MLP_CIS: Attagene CIS-FACTORIAL HepG2 Assay for human Octamer-Binding Transcription Factor (Oct) (AID 2282993). The note with it: HepG2 Attagene cis-factorial Oct reporter, mRNA; actives raise or lower the signal. The procedure, abridged:
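Using HepG2 cells bearing transfected cis-reporter constructs, mRNA induction was read after 24 h by fluorescent RT-PCR and capillary electrophoresis, with DMSO defining baseline for gain- or loss-of-signal fits.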

Assay [15] is described as follows: BSK_3C_TissueFactor: BioMAP Diversity Plus: 3C Assay for Tissue Factor Biomarker Activity (AID 2282997). As to conditions: BioMAP 3C HUVEC, tissue factor biomarker readout; actives raise or lower the signal. A digest of the protocol:
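Tissue Factor measured by ELISA, 24 h after treatment of primary HUVEC in the BioMAP 3C setting.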

Assay [16] can be described thus: BSK_3C_uPAR: BioMAP Diversity Plus: 3C Assay for Urokinase-type plasminogen activator receptor (uPAR) Biomarker Activity (AID 2282998). As to conditions: BioMAP 3C HUVEC, uPAR biomarker ELISA; actives raise or lower the signal. A digest of the protocol: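 In this endothelial cell-based assay, human umbilical vein primary cells were treated with chemicals and harvested at 24 h. uPAR was quantified using ELISA, with gains or losses fitted relative to DMSO controls.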

Assay [17] is described as follows: BSK_3C_VCAM1: BioMAP Diversity Plus: 3C Assay for Vascular cell adhesion molecule 1 (VCAM1) Biomarker Activity (AID 2282999). The note with it: BioMAP 3C HUVEC, VCAM1 ELISA, cytokine-stimulated; actives raise or lower the signal. A digest of the protocol:
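Vascular primary endothelium (human umbilical vein) was exposed to chemicals and assayed 24 h later. VCAM-1 levels came from ELISA, with DMSO serving as baseline for bidirectional fitting.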

Assay [18] addresses Glucocorticoid receptor (Homo sapiens) (UniProt P04150). Briefly: ATG_GR_TRANS: Attagene TRANS-FACTORIAL HepG2 Assay for human Glucocorticoid Receptor (GR) (AID 2282978; active = hit-call score of the fitted dose curve at least 0.9, where 1 is the maximum;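 note: activators score as hits since higher reporter transcript over DMSO is fitted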). As to conditions: HepG2 Attagene TRANS GR reporter, mRNA transcription. The procedure, abridged:
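Reporter transcript levels, detected by fluorescence after RT-PCR and capillary electrophoresis, served as the endpoint. HepG2 cells bearing transfected GAL4-UAS reporters responsive to NR-GAL4 chimeras were incubated with compound 24 h; DMSO defined baseline.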

In assay [19] the target is Nuclear receptor subfamily 4 group A member 2 (Homo sapiens) (UniProt P43354). The experiment in a line: ATG_NURR1_TRANS: Attagene TRANS-FACTORIAL HepG2 Assay for human Nuclear Receptor Related Protein 1 (NURR1) (AID 2282985; active = hit-call score of the fitted dose curve at least 0.9, where 1 is the maximum). The note with it: HepG2 Attagene TRANS reporter, mRNA readout. The procedure, abridged:
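Chimeric NR-Gal4 fusion activity measured in HepG2 after 24 h treatment. Reporter transcripts detected by RT-PCR and capillary electrophoresis fluorescence; positive-direction curve fitting against DMSO.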

Results filed as inconclusive are left out. Activity calls are given as the source filed them. Rule for the calls, unless noted: active = hit-call score of the fitted dose curve at least 0.9, where 1 is the maximum; inactive = score below 0.9.

Chain of Oxysterols receptor LXR-alpha (Homo sapiens) (Q13133 whole entry, looked up, the tested form may be a part): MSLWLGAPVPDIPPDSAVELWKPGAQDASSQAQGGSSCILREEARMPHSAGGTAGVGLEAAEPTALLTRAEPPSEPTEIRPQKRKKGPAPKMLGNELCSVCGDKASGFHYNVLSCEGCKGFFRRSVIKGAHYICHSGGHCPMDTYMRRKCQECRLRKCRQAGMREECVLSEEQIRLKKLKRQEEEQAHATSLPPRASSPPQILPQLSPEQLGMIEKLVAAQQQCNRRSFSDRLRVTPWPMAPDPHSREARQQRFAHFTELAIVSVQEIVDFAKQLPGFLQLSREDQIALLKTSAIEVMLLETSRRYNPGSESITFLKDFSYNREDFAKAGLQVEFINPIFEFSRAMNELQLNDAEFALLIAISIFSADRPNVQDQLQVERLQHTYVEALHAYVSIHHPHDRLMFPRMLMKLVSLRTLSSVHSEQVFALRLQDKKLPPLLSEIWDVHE
Chain of Oxysterols receptor LXR-beta (Homo sapiens) (P55055 whole entry, looked up, the tested form may be a part): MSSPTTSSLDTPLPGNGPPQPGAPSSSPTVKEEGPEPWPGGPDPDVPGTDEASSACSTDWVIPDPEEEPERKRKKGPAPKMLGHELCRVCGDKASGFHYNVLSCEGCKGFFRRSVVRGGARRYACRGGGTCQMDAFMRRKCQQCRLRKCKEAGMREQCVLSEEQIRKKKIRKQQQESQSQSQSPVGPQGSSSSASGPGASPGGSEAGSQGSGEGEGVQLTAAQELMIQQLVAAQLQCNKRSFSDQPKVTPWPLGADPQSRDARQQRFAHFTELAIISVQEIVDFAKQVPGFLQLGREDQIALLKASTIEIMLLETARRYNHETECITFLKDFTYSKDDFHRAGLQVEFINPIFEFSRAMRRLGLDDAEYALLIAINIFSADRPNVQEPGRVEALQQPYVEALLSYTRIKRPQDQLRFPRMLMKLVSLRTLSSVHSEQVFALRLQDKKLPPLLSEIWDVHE
Chain of Myc proto-oncogene protein (Homo sapiens) (P01106 whole entry, looked up): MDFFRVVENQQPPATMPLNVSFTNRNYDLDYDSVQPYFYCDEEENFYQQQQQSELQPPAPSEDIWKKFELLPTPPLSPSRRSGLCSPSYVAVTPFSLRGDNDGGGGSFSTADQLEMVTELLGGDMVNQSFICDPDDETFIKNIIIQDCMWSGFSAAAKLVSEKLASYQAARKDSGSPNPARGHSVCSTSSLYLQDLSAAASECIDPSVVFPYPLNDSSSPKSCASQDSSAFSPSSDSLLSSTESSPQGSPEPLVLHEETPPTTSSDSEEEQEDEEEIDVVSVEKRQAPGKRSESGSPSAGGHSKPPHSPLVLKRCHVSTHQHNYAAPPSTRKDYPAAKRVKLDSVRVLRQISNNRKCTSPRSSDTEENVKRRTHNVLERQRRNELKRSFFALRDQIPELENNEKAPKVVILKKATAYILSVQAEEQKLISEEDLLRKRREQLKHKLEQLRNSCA
Chain of Hepatocyte nuclear factor 4-alpha (Homo sapiens) (P41235 whole entry, looked up, the tested form may be a part): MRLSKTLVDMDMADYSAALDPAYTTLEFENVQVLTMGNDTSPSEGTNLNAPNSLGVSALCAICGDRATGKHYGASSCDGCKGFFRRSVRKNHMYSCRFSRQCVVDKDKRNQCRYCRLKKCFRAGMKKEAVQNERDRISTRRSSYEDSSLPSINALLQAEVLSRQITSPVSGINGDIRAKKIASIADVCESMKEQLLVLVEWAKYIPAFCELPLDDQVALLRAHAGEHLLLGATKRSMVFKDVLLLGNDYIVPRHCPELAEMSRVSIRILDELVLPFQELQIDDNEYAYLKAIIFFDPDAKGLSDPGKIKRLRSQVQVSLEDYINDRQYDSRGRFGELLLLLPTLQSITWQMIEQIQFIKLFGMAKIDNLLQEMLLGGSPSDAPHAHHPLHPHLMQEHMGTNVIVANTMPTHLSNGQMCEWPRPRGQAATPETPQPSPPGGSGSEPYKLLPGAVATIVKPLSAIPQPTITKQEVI
Chain of Transcriptional activator Myb (Homo sapiens) (P10242 whole entry, looked up): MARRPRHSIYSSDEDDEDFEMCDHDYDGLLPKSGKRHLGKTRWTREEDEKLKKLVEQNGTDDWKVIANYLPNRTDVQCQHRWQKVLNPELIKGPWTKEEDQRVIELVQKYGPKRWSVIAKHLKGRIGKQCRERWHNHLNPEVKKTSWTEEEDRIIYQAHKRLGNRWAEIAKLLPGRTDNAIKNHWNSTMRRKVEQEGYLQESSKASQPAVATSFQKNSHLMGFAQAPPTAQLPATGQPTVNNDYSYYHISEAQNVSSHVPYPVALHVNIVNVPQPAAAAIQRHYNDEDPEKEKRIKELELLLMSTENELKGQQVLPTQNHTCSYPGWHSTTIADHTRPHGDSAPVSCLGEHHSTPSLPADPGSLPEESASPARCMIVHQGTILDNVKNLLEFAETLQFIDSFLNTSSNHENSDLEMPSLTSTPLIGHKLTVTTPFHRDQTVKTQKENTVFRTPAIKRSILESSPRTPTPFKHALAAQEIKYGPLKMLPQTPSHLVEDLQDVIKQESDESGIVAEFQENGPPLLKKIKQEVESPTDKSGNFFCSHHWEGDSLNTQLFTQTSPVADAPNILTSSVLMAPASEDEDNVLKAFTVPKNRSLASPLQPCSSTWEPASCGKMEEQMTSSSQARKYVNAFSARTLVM
Chain of Bile acid receptor (Homo sapiens) (Q96RI1 whole entry, looked up, the tested form may be a part): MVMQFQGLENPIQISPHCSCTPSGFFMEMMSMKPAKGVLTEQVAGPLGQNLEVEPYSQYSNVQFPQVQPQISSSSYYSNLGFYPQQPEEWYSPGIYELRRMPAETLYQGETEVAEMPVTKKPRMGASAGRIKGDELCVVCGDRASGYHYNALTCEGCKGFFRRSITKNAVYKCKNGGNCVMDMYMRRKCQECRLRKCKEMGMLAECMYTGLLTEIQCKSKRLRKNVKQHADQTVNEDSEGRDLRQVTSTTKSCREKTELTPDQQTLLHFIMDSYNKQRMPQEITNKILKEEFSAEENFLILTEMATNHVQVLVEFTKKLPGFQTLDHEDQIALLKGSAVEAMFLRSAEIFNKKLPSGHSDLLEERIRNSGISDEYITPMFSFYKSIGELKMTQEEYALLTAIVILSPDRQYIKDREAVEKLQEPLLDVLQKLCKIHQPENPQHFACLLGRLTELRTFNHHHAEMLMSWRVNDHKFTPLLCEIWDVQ
Chain of Cellular tumor antigen p53 (Homo sapiens) (P04637 whole entry, looked up, the tested form may be a part): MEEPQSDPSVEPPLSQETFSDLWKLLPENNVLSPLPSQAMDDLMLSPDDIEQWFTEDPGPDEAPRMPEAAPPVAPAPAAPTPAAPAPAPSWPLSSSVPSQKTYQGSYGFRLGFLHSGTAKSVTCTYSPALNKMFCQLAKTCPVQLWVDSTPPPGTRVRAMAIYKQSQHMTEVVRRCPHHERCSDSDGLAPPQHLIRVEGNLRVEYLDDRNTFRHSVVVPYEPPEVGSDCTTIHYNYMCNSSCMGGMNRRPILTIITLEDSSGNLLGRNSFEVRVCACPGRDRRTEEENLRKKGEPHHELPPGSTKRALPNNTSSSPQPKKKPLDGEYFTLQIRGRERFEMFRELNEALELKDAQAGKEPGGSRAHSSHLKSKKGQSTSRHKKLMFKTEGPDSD
Chain of Nuclear respiratory factor 1 (Homo sapiens) (Q16656 whole entry, looked up, the tested form may be a part): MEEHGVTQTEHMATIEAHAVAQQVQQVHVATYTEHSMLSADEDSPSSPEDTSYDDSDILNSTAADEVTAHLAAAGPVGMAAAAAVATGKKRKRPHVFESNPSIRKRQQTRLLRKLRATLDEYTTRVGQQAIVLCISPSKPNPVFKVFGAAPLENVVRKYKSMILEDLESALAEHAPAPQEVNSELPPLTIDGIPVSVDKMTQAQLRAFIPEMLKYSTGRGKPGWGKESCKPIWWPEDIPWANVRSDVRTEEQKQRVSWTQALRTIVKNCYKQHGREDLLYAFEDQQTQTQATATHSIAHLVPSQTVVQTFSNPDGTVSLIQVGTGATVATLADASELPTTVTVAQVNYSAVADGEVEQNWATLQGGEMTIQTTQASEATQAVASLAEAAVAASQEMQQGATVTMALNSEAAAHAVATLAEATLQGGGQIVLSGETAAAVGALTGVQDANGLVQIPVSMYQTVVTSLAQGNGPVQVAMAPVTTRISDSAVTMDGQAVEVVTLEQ
Chain of Nuclear receptor subfamily 4 group A member 2 (Homo sapiens) (P43354 whole entry, looked up, the tested form may be a part): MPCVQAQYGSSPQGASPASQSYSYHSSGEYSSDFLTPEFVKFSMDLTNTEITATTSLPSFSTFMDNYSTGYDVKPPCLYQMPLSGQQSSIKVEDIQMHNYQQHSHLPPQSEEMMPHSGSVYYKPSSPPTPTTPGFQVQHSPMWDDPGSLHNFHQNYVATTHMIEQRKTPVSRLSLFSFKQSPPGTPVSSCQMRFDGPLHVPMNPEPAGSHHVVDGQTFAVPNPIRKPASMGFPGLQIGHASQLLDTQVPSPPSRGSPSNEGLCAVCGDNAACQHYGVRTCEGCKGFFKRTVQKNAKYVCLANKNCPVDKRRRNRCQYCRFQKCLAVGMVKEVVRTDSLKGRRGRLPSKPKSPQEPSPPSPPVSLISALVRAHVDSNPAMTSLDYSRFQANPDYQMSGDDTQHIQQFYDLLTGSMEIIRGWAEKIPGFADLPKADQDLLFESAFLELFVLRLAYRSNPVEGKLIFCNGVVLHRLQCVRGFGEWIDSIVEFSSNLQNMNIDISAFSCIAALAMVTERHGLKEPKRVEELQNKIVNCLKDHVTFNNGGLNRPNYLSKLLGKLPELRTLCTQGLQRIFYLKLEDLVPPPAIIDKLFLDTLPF

Take `CCC(C)C(=O)OCCc1ccccc1` (centres undefined): the molecule was classed as inactive in assay [1], in [2], in assay [3], in [4], in assay [5] and in [6]. In addition, the molecule was classed as inactive in assay [7], in assay [8], in assay [9], in [10] and in assay [11].
`CCN1CN(CC)CN(CC)C1`: the outcome in assay [1], in [12], in [2], in [13], in [5] and in [6] was inactive. Also, the result in assay [8], in assay [9], in [10], in assay [11], in [15] and in assay [16] was inactive. Further, the result in assay [17] was inactive. Moreover, the AC50 in [7] is 162 µM (active); in assay [14], 159 µM (active).
Turning to `CC(C)CCCCCOC(=O)CS`, the result in assay [18], in assay [3], in assay [4], in assay [13], in assay [5] and in assay [7] was inactive. Further, the outcome in assay [8], in assay [9], in assay [14], in assay [11], in [15] and in [16] was inactive.
As for `C=CC(=O)OCCCCCCCC(C)C`, the call in [1], in assay [12], in assay [2], in assay [4], in [5] and in [6] was inactive. For the same molecule, the result in assay [7], in assay [8], in assay [9], in [11] and in assay [16] was inactive. In addition, the AC50 was 58 µM (active) in assay [10], 121 µM (active) in assay [14], 20 µM (active) in assay [15] and 13 µM (active) in assay [17].
As for `Cc1ccc(S(=O)(=O)N=C=O)cc1`, the molecule was classed as inactive in assay [18], in [3], in assay [4], in [19], in [5] and in [6]. For the same molecule, the result in assay [7], in assay [8], in assay [9], in assay [10], in assay [14] and in assay [11] was inactive.
In the case of `COC(=O)C=Cc1ccccc1`, the molecule was called inactive in assay [12], in [2], in assay [5], in assay [6], in [7] and in assay [8]. In assay [14], the call was inactive.
For `CCCCc1ccc(Cl)cc1`, the call in [1], in assay [13], in assay [19], in assay [5], in [6] and in [7] was inactive. For the same molecule, the call in assay [8], in assay [10] and in [11] was inactive.
Take `CC1=CCC(C(C)C)C=C1` (centres undefined): the molecule was classed as inactive in [12], in assay [2], in assay [3], in [4], in [13] and in assay [19]. Moreover, the result in assay [5], in assay [6], in assay [7], in assay [8], in assay [14] and in [11] was inactive. Also, the AC50 in [10] was 25.3 µM (active).
Turning to `CCCCOCC(C)O` (centres undefined), the molecule was classed as inactive in [12], in assay [3], in [19], in assay [5], in assay [6] and in assay [7]. Also, the call in assay [8], in assay [9], in assay [14] and in assay [11] was inactive.
